# Data: publication PMC5540273 (PLoS ONE, 2017)
# System: T1, YSK4
# T1 construct: gene MAP3K19
# Conditions: concentration: 1 μM, replicates: in singlicate; n = 1
# 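Note: KINOMEscan kinase panel screen.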
row,SMILES,%Inh [%]
1,Cc1ccc(S(=O)(=O)Nc2ccc(Nc3nccc(Nc4cccc5[nH]ncc45)n3)cc2)cc1 [GSK581271],67
2,CC(=O)Nc1nc2cnc(Nc3cc(NC(=O)c4cccc(C5(C#N)CC5)c4Cl)ccc3C)nc2s1,0
3,CNC(=O)c1ccccc1Nc1nc(Nc2ccc(N3CCOCC3)cc2)ncc1Cl.Cl [GSK1576028],99.9
4,Cc1ccc(C(=O)N2CC[C@@H](O)C2)cc1-n1c(C)cc(OCc2ccc(F)cc2F)c(Br)c1=O,0
5,COc1ccc(Nc2nccc(N3CCC(NC(=O)Nc4cccc(OC)c4)C3)n2)cc1 (centres unmarked) [GSK1379742],23
6,Cl.Cl.NCC(C(=O)Nc1cc(Br)c(-c2ccnc3[nH]ccc23)s1)c1ccccc1 (centres unmarked) [GSK1269851],95.5
7,Oc1cc(Nc2ccnc3cc(I)ccc23)ccc1F [GW552771],79
8,COc1ccc(Nc2nccc(NCCNC(=O)c3cc4ccccc4s3)n2)cc1 [GSK1379896],0
9,CCS(=O)(=O)c1ccc(OC)c(Nc2nccc(-c3c(-c4cccc(NC(=O)c5c(F)cccc5F)c4)nn4ncccc34)n2)c1 [GSK326180],33
10,COc1cccc(C(=O)Nc2cccc(Oc3ccc4nc(NC(=O)C5CC5)cn4n3)c2)c1,100
11,CN(C)Cc1ccc(-c2ccc3c(Nc4ccc(Oc5ccccn5)cc4)ccnc3c2)o1 [GW567148],30
12,Clc1ccc(-c2nn3ncccc3c2-c2ccnc(Nc3ccc4c(c3)OCCO4)n2)cc1 [GW829116],0
13,Cl.c1ccc(-c2ccc3c(Nc4ccc5[nH]ccc5c4)ccnc3c2)nc1 [GW440138],51
14,Fc1ccc(-c2ncn(C3CCNCC3)c2-c2ccnc(Oc3ccc(-c4ccccc4)cc3)n2)cc1 [SB-245391],47
15,O=C(Nc1cccc(Oc2ccc3nc(NC(=O)C4CC4)cn3n2)c1)c1ccccc1C(F)(F)F,70
16,COc1cccc(C2=C(Nc3ccc(Cl)c(C(=O)O)c3)C(=O)NC2=O)c1 [SB-390769],100
17,Cc1ccc(C(=O)Nc2ccc(Nc3ccnc4cc(-c5nccs5)ccc34)cc2O)cc1.Cl [GW494702],30
18,Cc1ccc(C)c(NC(=O)NC2CCN(c3ccnc(Nc4ccc(F)cc4)n3)C2)c1 (centres unmarked) [GSK1379720],29
19,COc1ccc(-c2coc3ccc(-c4nnc(SCc5ccc(OC)c(C(F)(F)F)c5)o4)cc23)cc1,20
20,COc1cc(Nc2ncc3c(C)nc(-c4cc5ccccc5[nH]4)n3n2)cc(OC)c1OC [GW869516],0
21,O=C(NC1CCN(c2ccnc(Nc3ccc(F)cc3)n2)C1)c1cc2ccccc2s1 (centres unmarked) [GSK1379716],14
22,Cn1cc(-c2ccc3c(c2)CCN3C(=O)Cc2cccc(Cl)c2)c2c(N)ncnc21 [GSK2606590],98.2
23,COC(=O)Nc1nc2ccc(Oc3ccc(NC(=O)Nc4cc(C(F)(F)F)ccc4F)cc3)cc2n1C.Cl [GW692089],36
24,O=C(O)C(F)(F)F.O=C(O)C(F)(F)F.O=c1[nH]ccc2nc(N[C@@H]3CCCNC3)nc(Nc3ccc(S(=O)(=O)N4CCOCC4)cc3)c12 [GSK2177277],99.7
25,CCn1c(-c2nonc2N)nc2c(C#CC(C)(C)O)ncc(OCCCCN)c21.O=C(O)C(F)(F)F.O=C(O)C(F)(F)F [GSK507274],99.4

# System: ZAK
# Conditions: concentration: 1 μM, replicates: in singlicate; n = 1
row,SMILES,%Inh [%]
1,CN1CCN(Cc2cccc(-c3ccc4c(Nc5ccc(Oc6ccccc6)cc5)ccnc4c3)c2)CC1 [GW578342],79
2,O=C(Nc1ccccc1F)NC1CCN(c2ccnc(Nc3ccc(F)cc3)n2)CC1 [GSK1379800],30
3,Cl.c1ccc(-c2ccc3c(Nc4ccc5[nH]ncc5c4)ccnc3c2)nc1 [GW440137],71
4,CCn1c(-c2nonc2N)nc2c(C#CC(C)(C)O)nc(OC[C@H](N)c3ccccc3)cc21 [GSK943949],0
5,O=C(Nc1cccc(-c2nn3ccccc3c2-c2ccnc(Nc3cccc(C(F)(F)F)c3)n2)c1)c1c(F)cccc1F [GSK292658],80
6,Cn1cc(-c2ccc3c(c2)CCN3C(=O)Cc2cccc(F)c2)c2c(N)ncnc21 [GSK2603358],0
7,COc1cc(Nc2nccc(N3CCC(NC(=O)c4cc5ccccc5s4)C3)n2)cc(OC)c1OC (centres unmarked) [GSK1379760],0
8,COCCOCCOc1cc2ncc3c4ccc(C#N)cc4[nH]c3c2cc1OC,33
9,Cl.Cl.NCC(NC(=O)c1cc(-c2ccccc2)c(-c2ccnc3[nH]ccc23)s1)c1ccccc1 (centres unmarked) [GSK1321561],46
10,COc1cc(Nc2nccc(-c3c(-c4cccc(NC(=O)c5c(F)cccc5F)c4)nn4ncccc34)n2)cc(OC)c1OC [GSK327238],97.2
11,CN(C)S(=O)(=O)c1cc(-c2ccc3nccc(-c4cccc(S(N)(=O)=O)c4)c3c2)cnc1N [GSK1669921],0
12,Cl.Cl.NCC(NCc1ccc(-c2ccnc3[nH]ccc23)s1)c1ccccc1 (centres unmarked) [GSK1321565],15
13,Cc1ccc(S(=O)(=O)Nc2ccc(Nc3nccc(Nc4cccc5[nH]ncc45)n3)cc2)cc1 [GSK581271],13
14,CC(=O)Nc1nc2cnc(Nc3cc(NC(=O)c4cccc(C5(C#N)CC5)c4Cl)ccc3C)nc2s1,17
15,CNC(=O)c1ccccc1Nc1nc(Nc2ccc(N3CCOCC3)cc2)ncc1Cl.Cl [GSK1576028],13
16,Cc1ccc(C(=O)N2CC[C@@H](O)C2)cc1-n1c(C)cc(OCc2ccc(F)cc2F)c(Br)c1=O,0
17,COc1ccc(Nc2nccc(N3CCC(NC(=O)Nc4cccc(OC)c4)C3)n2)cc1 (centres unmarked) [GSK1379742],2
18,Cl.Cl.NCC(C(=O)Nc1cc(Br)c(-c2ccnc3[nH]ccc23)s1)c1ccccc1 (centres unmarked) [GSK1269851],0
19,Oc1cc(Nc2ccnc3cc(I)ccc23)ccc1F [GW552771],73

row,SMILES,%Inh [%]
1,COc1ccc(Nc2nccc(NCCNC(=O)c3cc4ccccc4s3)n2)cc1 [GSK1379896],0
2,CCS(=O)(=O)c1ccc(OC)c(Nc2nccc(-c3c(-c4cccc(NC(=O)c5c(F)cccc5F)c4)nn4ncccc34)n2)c1 [GSK326180],28
3,COc1cccc(C(=O)Nc2cccc(Oc3ccc4nc(NC(=O)C5CC5)cn4n3)c2)c1,62
4,CN(C)Cc1ccc(-c2ccc3c(Nc4ccc(Oc5ccccn5)cc4)ccnc3c2)o1 [GW567148],65
5,Clc1ccc(-c2nn3ncccc3c2-c2ccnc(Nc3ccc4c(c3)OCCO4)n2)cc1 [GW829116],9
6,Cl.c1ccc(-c2ccc3c(Nc4ccc5[nH]ccc5c4)ccnc3c2)nc1 [GW440138],0
7,Fc1ccc(-c2ncn(C3CCNCC3)c2-c2ccnc(Oc3ccc(-c4ccccc4)cc3)n2)cc1 [SB-245391],17
8,O=C(Nc1cccc(Oc2ccc3nc(NC(=O)C4CC4)cn3n2)c1)c1ccccc1C(F)(F)F,25
9,COc1cccc(C2=C(Nc3ccc(Cl)c(C(=O)O)c3)C(=O)NC2=O)c1 [SB-390769],0
10,Cc1ccc(C(=O)Nc2ccc(Nc3ccnc4cc(-c5nccs5)ccc34)cc2O)cc1.Cl [GW494702],63
11,Cc1ccc(C)c(NC(=O)NC2CCN(c3ccnc(Nc4ccc(F)cc4)n3)C2)c1 (centres unmarked) [GSK1379720],15
12,COc1ccc(-c2coc3ccc(-c4nnc(SCc5ccc(OC)c(C(F)(F)F)c5)o4)cc23)cc1,0
13,COc1cc(Nc2ncc3c(C)nc(-c4cc5ccccc5[nH]4)n3n2)cc(OC)c1OC [GW869516],0
14,O=C(NC1CCN(c2ccnc(Nc3ccc(F)cc3)n2)C1)c1cc2ccccc2s1 (centres unmarked) [GSK1379716],20
15,Cn1cc(-c2ccc3c(c2)CCN3C(=O)Cc2cccc(Cl)c2)c2c(N)ncnc21 [GSK2606590],0
16,COC(=O)Nc1nc2ccc(Oc3ccc(NC(=O)Nc4cc(C(F)(F)F)ccc4F)cc3)cc2n1C.Cl [GW692089],87
17,O=C(O)C(F)(F)F.O=C(O)C(F)(F)F.O=c1[nH]ccc2nc(N[C@@H]3CCCNC3)nc(Nc3ccc(S(=O)(=O)N4CCOCC4)cc3)c12 [GSK2177277],0
18,CCn1c(-c2nonc2N)nc2c(C#CC(C)(C)O)ncc(OCCCCN)c21.O=C(O)C(F)(F)F.O=C(O)C(F)(F)F [GSK507274],36
